In PubChem BioAssay (NCI):
About 79,000 compounds went through this panel and 15% of them were active in at least one assay; those are over-represented in the sample as a whole. Activity calls are given as the source filed them. Rule as the data show it: active = growth inhibition above about 70%; inactive = the rest.

Tests used:
[1] = NCI Yeast Anticancer Drug Screen. Data for the rad52 strain (AID 147);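 also: 0% = growth of vehicle-treated control cultures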; settings: S. cerevisiae rad52 mutant growth inhibition, stronger effect = higher value
Method in brief: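 Vehicle-treated cultures served as the reference for growth inhibition of compound-exposed yeast bearing a DNA repair mutation.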

[2] = NCI Yeast Anticancer Drug Screen. Data for the wt1 strain (AID 149);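 also: 0% = growth of vehicle-treated wt1 cultures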; settings: S. cerevisiae wt1 strain (SPY 50644) growth inhibition, stronger effect = higher value
Method in brief: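 Each compound is tested on wt1 yeast and the loss of growth versus vehicle gives the inhibition value.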

[3] = NCI Yeast Anticancer Drug Screen. Data for the rad50EPP+ strain (AID 151);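 also: 0% = growth of vehicle-treated control cultures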; settings: S. cerevisiae rad50 mutant strain, stronger effect = higher value
Method in brief: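 In this screen, rad50EPP+ yeast were exposed to compounds. Growth inhibition was scored against vehicle-treated controls.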

[4] = NCI Yeast Anticancer Drug Screen. Data for the mgt1 strain (AID 153); settings: S. cerevisiae mgt1 mutant growth inhibition, stronger effect = higher value
Method in brief: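 mgt1 strain exposed; growth vs vehicle control recorded as inhibition.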

[5] = NCI Yeast Anticancer Drug Screen. Data for the rad50 strain (AID 155);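 also: 0% = growth of vehicle-only cultures of the same strain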; settings: S. cerevisiae rad50 strain growth inhibition, stronger effect = higher value
Method in brief: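 Vehicle-treated cultures provide the reference for the growth inhibition reported for compound-exposed, repair-deficient yeast.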

[6] = NCI Yeast Anticancer Drug Screen. Data for the mec2-1 strain (AID 157); settings: S. cerevisiae mec2-1 strain, stronger effect = higher value
Method in brief: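 Vehicle-treated cultures served as reference for growth inhibition of compound-exposed mec2-1 yeast.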

[7] = NCI Yeast Anticancer Drug Screen. Data for the rad14 strain (AID 159);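 also: 0% = growth of vehicle-treated control cultures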; settings: S. cerevisiae rad14 strain growth inhibition, stronger effect = higher value
Method in brief: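 Inhibition of growth is reported for a repair-deficient yeast mutant following compound treatment, calculated relative to cultures that received vehicle.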

[8] = NCI Yeast Anticancer Drug Screen. Data for the sgs1 mgt1 strain (AID 161);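 also: 0% = growth of cultures given vehicle only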; settings: S. cerevisiae sgs1 mgt1 strain, stronger effect = higher value
Method in brief: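 Genetically altered yeast, compound exposure, growth inhibition relative to vehicle.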

[9] = NCI Yeast Anticancer Drug Screen. Data for the CLN2oe strain (AID 163);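 also: 0% = growth of vehicle-only control cultures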; settings: S. cerevisiae CLN2oe strain, stronger effect = higher value
Method in brief: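 Inhibition relative to vehicle-treated yeast is reported. Cells: strain with genetic alteration in cell-cycle control, grown with compound.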

[10] = NCI Yeast Anticancer Drug Screen. Data for the cln2 rad14 strain (AID 165);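 also: 0% = growth equal to vehicle treated cultures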; settings: S. cerevisiae cln2 rad14 strain, stronger effect = higher value
Method in brief: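 Each compound was tested on cln2 rad14 yeast. Inhibition of growth was calculated against vehicle-exposed controls.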

[11] = NCI Yeast Anticancer Drug Screen. Data for the bub3 strain (AID 167); settings: S. cerevisiae bub3 mutant strain, stronger effect = higher value
Method in brief: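 Mutant yeast screening strain plus compound; vehicle-treated cultures serve as the 0% inhibition reference.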

[12] = NCI Yeast Anticancer Drug Screen. Data for the wt2 strain (AID 169); settings: S. cerevisiae wt2 strain growth inhibition, stronger effect = higher value
Method in brief: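 Inhibition of yeast growth was determined after compound treatment, normalised to controls receiving only vehicle.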

[13] = NCI Yeast Anticancer Drug Screen. Data for the mlh1 strain (AID 171);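 also: 0% = growth of vehicle-treated control cultures of the same strain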; settings: S. cerevisiae mlh1 strain growth inhibition, stronger effect = higher value
Method in brief: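 Vehicle-normalised growth inhibition of a repair- or checkpoint-altered yeast strain following compound treatment.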

[14] = NCI Yeast Anticancer Drug Screen. Data for the sgs1 strain (AID 173);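 also: 0% = growth of vehicle-only control cultures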; settings: S. cerevisiae sgs1 mutant, stronger effect = higher value
Method in brief: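 Screen format: yeast with repair or checkpoint alterations, compound exposure, growth read relative to vehicle.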

[15] = NCI Yeast Anticancer Drug Screen. Data for the mlh1 rad18 strain (AID 175); settings: S. cerevisiae mlh1 rad18 strain growth inhibition, stronger effect = higher value
Method in brief: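 Vehicle-treated cultures served as the reference for growth inhibition in a yeast strain carrying DNA damage repair alterations exposed to each compound.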

[16] = NCI Yeast Anticancer Drug Screen. Data for the rad18 strain (AID 177); settings: S. cerevisiae rad18 mutant growth inhibition, stronger effect = higher value
Method in brief: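 Test articles were incubated with altered yeast defective in DNA damage repair. Results are given as inhibition of growth versus vehicle.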

[17] = at 5.0 µM (retest, dose inferred, filed as 0.5)
[18] = at 50.0 µM (retest, dose inferred, filed as 5.0)

Measured: growth inhibition

O=C(NCCCCCCCN1CCCCCCC1)C(C1CCCCC1)C1CCCCC1
inactive: [1]; at 1.2 µM 40% | [1]; at 3.7 µM 52% | [2]; at 1.2 µM 18% | [2]; at 3.7 µM 26% | [2]; at 11.0 µM 61% | [3]; at 1.2 µM 0% | [3]; at 3.7 µM -1% | [3]; at 11.0 µM 4% | [3]; at 33.0 µM 16% | [3]; at 100.0 µM 41% | [4]; at 1.2 µM 64% | [5]; at 1.2 µM 41% | [5]; at 3.7 µM 45% | [5]; [17] 35% | [6]; at 1.2 µM 43% | [6]; at 3.7 µM 39% | [6]; [17] 29% | [8]; [17] 36% | [9]; at 1.2 µM 53% | [9]; at 3.7 µM 65% | [10]; [17] 62% | [11]; at 1.2 µM 65% | [11]; at 3.7 µM 66% | [11]; [17] 27% | [12]; at 1.2 µM 37% | [12]; at 3.7 µM 56% | [13]; at 1.2 µM 44% | [13]; at 3.7 µM 48% | [14]; at 1.2 µM 59% | [14]; at 3.7 µM 67% | [15]; [17] 17% | [16]; at 1.2 µM 51% | [16]; at 3.7 µM 64%
active: [1]; at 11.0 µM 89% | [1]; at 33.0 µM 98% | [1]; at 100.0 µM 99% | [2]; at 33.0 µM 97% | [2]; at 100.0 µM 98% | [4]; at 3.7 µM 83% | [4]; at 11.0 µM 97% | [4]; at 33.0 µM 98% | [4]; at 100.0 µM 99% | [5]; at 11.0 µM 81% | [5]; at 33.0 µM 98% | [5]; [18] 99% | [5]; at 50.0 µM 99.3% | [5]; at 100.0 µM 98% | [6]; at 11.0 µM 85% | [6]; at 33.0 µM 98% | [6]; [18] 97% | [6]; at 50.0 µM 94.2% | [6]; at 100.0 µM 99% | [7]; at 1.2 µM 72% | [7]; at 3.7 µM 75% | [7]; at 11.0 µM 97% | [7]; at 33.0 µM 99% | [7]; at 100.0 µM 99% | [8]; [18] 98% | [8]; at 50.0 µM 99% | [9]; at 11.0 µM 92% | [9]; at 33.0 µM 97% | [9]; at 100.0 µM 98% | [10]; [18] 98% | [10]; at 50.0 µM 96.5% | [11]; at 11.0 µM 95% | [11]; at 33.0 µM 97% | [11]; [18] 99% | [11]; at 50.0 µM 99% | [11]; at 100.0 µM 98% | [12]; at 11.0 µM 95% | [12]; at 33.0 µM 98% | [12]; at 100.0 µM 99% | [13]; at 11.0 µM 95% | [13]; at 33.0 µM 98% | [13]; at 100.0 µM 99% | [14]; at 11.0 µM 95% | [14]; at 33.0 µM 98% | [14]; at 100.0 µM 99% | [15]; [18] 98% | [15]; at 50.0 µM 99.2% | [16]; at 11.0 µM 92% | [16]; at 33.0 µM 97% | [16]; at 100.0 µM 98%

CC(C)/C(Cl)=N\OC(=O)Nc1cccc(Cl)c1
inactive: [1]; at 1.2 µM -4% | [1]; at 3.7 µM -7% | [1]; at 11.0 µM -4% | [1]; at 33.0 µM -3% | [1]; at 100.0 µM -2% | [2]; at 1.2 µM -2% | [2]; at 3.7 µM 0% | [2]; at 11.0 µM -1% | [2]; at 33.0 µM -2% | [2]; at 100.0 µM 1% | [3]; at 1.2 µM -2% | [3]; at 3.7 µM -2% | [3]; at 11.0 µM 1% | [3]; at 33.0 µM 2% | [3]; at 100.0 µM 0% | [4]; at 1.2 µM -1% | [4]; at 3.7 µM -3% | [4]; at 11.0 µM 12% | [4]; at 33.0 µM -26% | [4]; at 100.0 µM 0% | [5]; at 1.2 µM -2% | [5]; at 3.7 µM -5% | [5]; [17] 8% | [5]; at 11.0 µM -26% | [5]; at 33.0 µM -1% | [5]; [18] 47% | [5]; at 50.0 µM 69.5% | [5]; at 100.0 µM 3% | [6]; at 1.2 µM 0% | [6]; at 3.7 µM 0% | [6]; [17] -17% | [6]; at 11.0 µM 2% | [6]; at 33.0 µM 2% | [6]; [18] 30% | [6]; at 100.0 µM 1% | [7]; at 1.2 µM 0% | [7]; at 3.7 µM 2% | [7]; at 11.0 µM 0% | [7]; at 33.0 µM 4% | [7]; at 100.0 µM 6% | [8]; [17] -17% | [9]; at 1.2 µM -4% | [9]; at 3.7 µM -3% | [9]; at 11.0 µM -6% | [9]; at 33.0 µM -3% | [9]; at 100.0 µM 10% | [10]; [17] -3% | [10]; [18] 19% | [11]; at 1.2 µM 1% | [11]; at 3.7 µM 4% | [11]; [17] -29% | [11]; at 11.0 µM 10% | [11]; at 33.0 µM 12% | [11]; at 100.0 µM 10% | [12]; at 1.2 µM -2% | [12]; at 3.7 µM -3% | [12]; at 11.0 µM -2% | [12]; at 33.0 µM -4% | [12]; at 100.0 µM 0% | [13]; at 1.2 µM -1% | [13]; at 3.7 µM -7% | [13]; at 11.0 µM 0% | [13]; at 33.0 µM 0% | [13]; at 100.0 µM -2% | [14]; at 1.2 µM 0% | [14]; at 3.7 µM 1% | [14]; at 11.0 µM 2% | [14]; at 33.0 µM 1% | [14]; at 100.0 µM 2% | [15]; [17] -12% | [15]; [18] 22% | [16]; at 1.2 µM -7% | [16]; at 3.7 µM -8% | [16]; at 11.0 µM -10% | [16]; at 33.0 µM -24% | [16]; at 100.0 µM -1%
active: [6]; at 50.0 µM 87.8% | [8]; [18] 83% | [8]; at 50.0 µM 85.2% | [10]; at 50.0 µM 72.3% | [11]; [18] 88% | [11]; at 50.0 µM 82.3% | [15]; at 50.0 µM 77.5%
